IL-1B inflam inh – qHTS for Inhibitors of Inflammasome Signaling: IL-1-beta AlphaLISA Primary Screen | activity change, % at 57.5 µM | 360,000 compounds, 4.7% hits | THP-1 LPS/ATP IL-1B secretion, AlphaLISA, 16 h; active compounds read low | AID 743279, 2014; in the data active = activity change below about -50%; inconclusive = mostly about -30% to -49%
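THP-1 cells pretreated 1 hr with compounds (up to 57.5 uM final), then stimulated with LPS (250 ng/mL final) plus ATP (1.25 mM final); secreted IL-1B measured by AlphaLISA after 16 hr, decreased signal indicating inhibition.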
TDP1 cell noCPT – qHTS for Inhibitors of human tyrosyl-DNA phosphodiesterase 1 (TDP1): qHTS in cells in absence of CPT; DT40 Tdp1-/- hTDP1 cells, no CPT, ATP luminescence, 48 h; Potency, µM (highest dose often 46.2 µM), without a hit: at the top dose activity change, negative = growth inhibition, actives largely listed as inhibitors; 420,000 compounds, 15% hits; AID 686978, 2013; note: potency is the fitted concentration of half-maximal effect; nearly all actives have a fitted effect of over 55% in size
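Camptothecin absent (DMSO only). Human TDP1-complemented DT40 knockout cells, 400 cells/well, 37 °C for minimum 48 hr; ATP measured via CellTiter-Glo, 30 min dark incubation, luminescence.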
RORgamma inh – qHTS for inhibitors of ROR gamma transcriptional activity; 310,000 compounds, 5.4% hits; Potency, µM (highest dose often 53.6 µM), for inactives: at the top dose activity change, negative = inhibition, hits mostly inhibitors; Drosophila S2 Gal4-RORgamma UAS-luciferase reporter, 20 h; AID 2551, 2010; Nuclear receptor ROR-gamma (Mus musculus), P51450; note: potency is the fitted concentration of half-maximal effect; nearly all actives have a fitted effect of over 60% in size
Target sequence (P51450 whole entry, looked up, the tested form may be a part): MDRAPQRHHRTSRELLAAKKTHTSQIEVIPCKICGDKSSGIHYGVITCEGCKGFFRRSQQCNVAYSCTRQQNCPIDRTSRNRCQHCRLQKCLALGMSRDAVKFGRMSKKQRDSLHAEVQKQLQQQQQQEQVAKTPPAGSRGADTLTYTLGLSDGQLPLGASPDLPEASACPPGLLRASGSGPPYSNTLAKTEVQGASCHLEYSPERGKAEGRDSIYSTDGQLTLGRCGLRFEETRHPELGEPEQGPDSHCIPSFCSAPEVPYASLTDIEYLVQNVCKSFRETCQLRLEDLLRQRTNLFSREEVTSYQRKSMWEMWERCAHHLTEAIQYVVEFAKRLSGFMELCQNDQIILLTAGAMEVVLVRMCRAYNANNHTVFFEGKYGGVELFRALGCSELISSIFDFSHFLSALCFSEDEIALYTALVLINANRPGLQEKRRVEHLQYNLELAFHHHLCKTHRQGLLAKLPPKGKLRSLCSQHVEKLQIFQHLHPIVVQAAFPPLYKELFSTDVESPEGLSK
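Compounds are pin-transferred onto Drosophila Schneider cells expressing a copper-inducible Gal4–ROR gamma transactivation domain fusion. After 1 hr, copper sulfate is added to 700 uM final; luciferase is read 20 hr later.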
DT40 TDP1 CPT – qHTS for Inhibitors of human tyrosyl-DNA phosphodiesterase 1 (TDP1): qHTS in cells in presence of CPT; chicken DT40 Tdp1-/-;hTDP1 cells + 20 nM CPT, ATP luminescence, 48 h; Potency, µM (doses to about 46.2 µM), inactives show at the top dose activity change, negative = growth inhibition, actives largely listed as inhibitors; 420,000 compounds, 12% hits; AID 686979, 2013; note: potency is the fitted concentration of half-maximal effect; nearly all actives have a fitted effect of over 55% in size
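Cell growth measured by CellTiter-Glo luminescence after a minimum 48 h, 37 C compound exposure with 20 nM CPT in Tdp1-knockout DT40 cells stably expressing hTDP1, seeded 400/well; qHTS titration format.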
LDHA block – qHTS assay for inhibitors of human lactate dehydrogenase. L-lactate dehydrogenase A chain (Homo sapiens), P00338. AID 1347041, 2019. activity change, % (values are at about 110 or 230 µM). purified LDHA, NADH/diaphorase-resazurin fluorescence; active compounds read low. 480,000 compounds, 0.15% hits; in the data active = activity change below about -30%; inconclusive = mostly about -25% to -30%;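 note: plate controls were DMSO wells for no effect and wells without enzyme for full effect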
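Human LDH5 at 2 nM final in Tris HCl pH 7.4 with 0.06 mM NADH and 0.2 mM pyruvate, reacted 5 minutes at room temperature. Remaining NADH coupled via diaphorase/resazurin; resorufin fluorescence read at 0 and 20 minutes, normalized to enzyme-free and DMSO wells.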
VP16 counter – VP16 counterscreen qHTS for inhibitors of ROR gamma transcriptional activity. Drosophila S2 Gal4-VP16 UAS-luciferase, luminescence, 20 h. Potency, µM (series often up to 53.6 µM), for the others: at the highest dose activity, negative = inhibition, hits mostly inhibitors. 310,000 compounds, 3.5% hits. AID 2546, 2010;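 note: Gal4-VP16 expression switched on by copper sulfate through the metallothionein promoter; potency is the fitted concentration of half-maximal effect; nearly all actives have a fitted effect of over 50% in size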
Starred values were filed as active, the others as inactive; ? = inconclusive; nt = no result given; [ ] = another dose, or the depositor's remark. This is a sample that favours compounds with a hit; in the whole collection about 18% have one here. Unless noted, calls come from the whole dose curve; as a rule, active = well fitted curve in the direction sought with a large enough effect; inconclusive = small, poorly fitted or top-dose-only effect, or another doubt; inactive = no such curve, though single readings can be large; an effect the other way counts as inactive or inconclusive. Unless noted, % is set by controls: 0 for no effect and ±100 for the full control effect.

SMILES	IL-1B inflam inh	TDP1 cell noCPT	RORgamma inh	DT40 TDP1 CPT	LDHA block	VP16 counter
CCOc1ccc(-n2nc(CO)c(C(=O)NCc3ccc4c(c3)OCO4)n2)cc1	nt	nt	nt	nt	0.1	nt
CCCCN(CC)Cc1ccc(CNC(=O)Nc2ccccc2)o1	-9.5	10µM*	-16.0%	17.8µM*	-8.3	-0.3%
COCCNC(=S)N/N=C(\C)CCc1ccc2c(c1)OCO2	24.1	-25.6%	4.47µM*	-30.0%	-1.5	10µM*
Cc1ccc(O)c(NC(=O)c2cc(-c3ccccn3)nc3ccccc23)c1	nt	nt	nt	nt	1.7	nt
CCc1nc(N2CCN(C(=O)CN3CCOCC3)CC2)c(C#N)c2c1COC(C)(C)C2	nt	nt	nt	nt	0.0	nt
CCN(CC)S(=O)(=O)c1ccc(N/N=C/c2cc(OC)c(OC)cc2OC)nc1	25.8	?	3.7%	-5.1%	3.7	-7.2%
CN(Cc1ccc(F)cc1)S(=O)(=O)c1cccc2nsnc12	nt	nt	nt	nt	8.5	nt
COc1cc2c(cc1OC)C(c1cc(OC)c(OC)cc1[N+](=O)[O-])N(C(C)=O)CC2 (stereo unspecified)	-18.6	-24.0%	-4.6%	-16.5%	4.4	-2.4%
COc1ccc2c(c1)OC/C(=C\c1ccc(OC)c(O)c1)C2=O	nt	1.03µM*	?	1.46µM*	nt	?
COc1cc(NS(=O)(=O)c2ccc(NC(=S)NC(=O)c3sc4cc(F)ccc4c3Cl)cc2)nc(OC)n1	-50.4*	-28.5%	-39.4%	-3.7%	-4.5	11.5%
CCS(=O)(=O)N1CCC(C(=O)NCCN2CCN(Cc3ccccc3)CC2)CC1	13.3	-9.4%	-0.6%	-13.7%	-16.3	-3.4%
CCOc1ccc(NC(=O)CC(c2ccccc2)c2ccc(F)cc2)cc1 (stereo unspecified)	4.6	14.6µM*	10.1%	-14.7%	-4.9	-6.5%
CC(=O)N1N=C(c2ccccc2)CC1c1cn(Cc2ccccc2)c2ccccc12 (stereo unspecified)	-4.2	?	?	18.4µM*	-5.0	?
Cc1ccc2scc(N3CCN(c4ccc(F)cc4)CC3)c(=O)c2c1	nt	?	nt	?	2.4	nt
COc1ccc(C(C(=O)NCc2ccccc2)N(Cc2ccco2)C(=O)c2cnccn2)cc1 (stereo unspecified)	0.0	?	11.6%	?	-5.2	-11.0%
COc1ccc(S(=O)(=O)N2CCOC23CCN(S(=O)(=O)c2ccc(C)cc2)CC3)cc1	-12.9	?	nt	?	-4.1	nt
N/C(=N\OC(=O)c1cc(-c2ccccc2)nc2ccccc12)c1ccccn1	-26.2	11.6µM*	1.0%	13µM*	-3.4	-6.9%
COc1ccc(CC(=O)N(Cc2ccccc2)c2cccc(C)c2)cc1OC	?	14.6µM*	-18.6%	?	-3.2	14.9%
O=C(C1=C[C@H](C2CCCCC2)C[C@H](OCCCCO)O1)N1CCN(Cc2ccccc2)CC1	-8.7	?	39.2%	20.6µM*	-1.4	3.9%
CC(C)(C)C(=O)NC(NC(=S)Nc1sc2c(c1C#N)CCCC2)C(Cl)(Cl)Cl (stereo unspecified)	4.8	?	10µM*	25.9µM*	-0.3	?
COc1cccc(Nc2nnc(SCN3C(=O)c4ccccc4C3=O)s2)c1	24.8	-12.4%	-16.0%	-10.1%	-4.5	-13.0%
Cc1nc(C)c(C(=O)NCc2cccnc2)s1	nt	nt	nt	nt	-1.3	nt
Cc1ccc(C2=NN(C(=O)c3ccco3)C(c3ccc4nccnc4c3)C2)cc1 (stereo unspecified)	nt	nt	nt	nt	-8.3	nt
CCOC(=O)c1sc2nc(Cc3ccc(Cl)cc3)[nH]c(=S)c2c1C	15.5	?	2.82µM*	?	-0.7	?
COc1ccc(/C=C2\N=C(SC)SC2=O)cc1	nt	nt	nt	nt	-1.7	nt
SMILES	IL-1B inflam inh	TDP1 cell noCPT	RORgamma inh	DT40 TDP1 CPT	LDHA block	VP16 counter
Cn1cc(C(=O)C(=O)N2CCCC2)c2ccccc21	-13.1	-12.8%	-18.5%	0.7%	-9.5	3.2%
O=C(c1ccc(N2CCCC2=O)cc1)N1CCCCCC1	-8.9	2.3%	7.8%	-17.6%	-3.7	1.3%
CC(=O)Nc1ccc(N/C(N)=N/c2nc(C)cc(C)n2)cc1	-93.2*	?	-16.0%	?	-12.7	3.0%
Cc1ccc(CNC(=O)c2cc(=O)c3c(C)cc(C)cc3o2)cc1	nt	nt	nt	nt	-0.2	nt
Oc1ccc(NC(=S)N=Nc2c(O)[nH]c3ccccc23)cc1	-65.8*	?	?	?	1.9	-24.8%
Cc1ccc(O)c(-c2cc(-c3ccccc3F)[nH]n2)c1	-10.0	?	?	?	1.2	?
COc1ccc(C(=O)Nc2nc(OCC(F)(F)F)cnc2/C=C\c2ccccc2)c(OC)c1	-14.0	?	nt	20.6µM*	-3.2	nt
S=c1[nH]nc(-c2ccccc2)n1/N=C/c1cccs1	42.9	-17.7%	3.98µM*	-0.7%	-3.1	-1.4%[0.365 µM]
COc1ccc(NC(=O)N(CCC(C)C)C(C)c2ccccn2)c(OC)c1 (stereo unspecified)	-10.7	?	0.0%	23.1µM*	2.7	-5.2%
COc1ccccc1Cn1c(/C=C/c2ccccc2)nc2ccccc21	-79.8*	?	?	?	-6.1	22.4µM*
Cc1nn(C)cc1C1Nc2ccccc2C(=O)N1O (stereo unspecified)	-10.0	-25.3%	?	-12.2%	-1.7	2.2%
CCOC(=O)c1c(NC(=O)CC)sc(C(=O)N2CCCCC2)c1C	-8.4	-13.5%	-4.5%	-2.0%	-8.9	-1.0%
CCOc1cc(CNc2ccc3c(c2)OCCO3)cc(Br)c1OCC	-10.6	0.82µM*	?	2.59µM*	11.3	?
Cc1ccccc1C(C(=O)NCc1ccccc1)N(Cc1ccco1)C(=O)c1ccccn1 (stereo unspecified)	-15.2	14.6µM*	41.3%	?	-7.4	2.9%
COc1ccc(CC(=O)OCC(=O)Nc2cc(S(=O)(=O)N3CCOCC3)ccc2N2CCCC2)cc1	22.8	-7.5%	13.0%	0.3%	2.2	-10.4%
COc1ccc(Nc2nc(N)c([N+](=O)[O-])c(NCCO)n2)cc1	nt	-24.1%	32.8%	-1.9%	4.0	11.4%
Cc1ccc(Cc2c(-c3cccc(Br)c3)nc3cc(C)c(Br)c(C)n23)cc1	0.4	?	nt	?	-7.9	nt
CCCCN(CC)CCNC(=O)C1CCN(c2nnc(C)c3c(C)n(-c4ccc(C)cc4)nc23)CC1	nt	20.6µM*	nt	?	-1.9	nt
Cc1cccc(C)c1OCC(O)Cn1c2ccccc2c2ccccc21 (stereo unspecified)	-7.1	20.6µM*	?	?	-1.2	-9.0%
